# What was measured:
# Assay in all cases: PBM binding z-score (relative to random genomic background probes); higher = stronger binding; sequences stand for … in GC…GCGATTGACAGCGTAGAATGAAGG
# [1] = system: RARb homodimer (NR concentration 270 nM)
# Outline: (§1)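 Random background probes are the reference for binding z-scores. These scores derive from regression-normalized fluorescence on custom Agilent 4×180K protein-binding microarrays incubated 1 h with ligand-free nuclear receptor dimers. Binding was detected with antibodies against each partner (one per run).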
# [2] = system: RARg:RXRa (NR concentration 270 nM, RXRa partner concentration 90 nM)
# Outline: as §1
# [3] = system: RARg homodimer (NR concentration 270 nM)
# Outline: as §1
# [4] = system: RXRa DBDmut IVT, anti-RXR (DBD mutation: RXRa K156A/R161A, NR concentration 90 nM)
# Outline: as §1
# [5] = system: RXRa homodimer (NR concentration 180 nM)
# Outline: as §1
# [6] = system: THRa:RXRa (NR concentration 90 nM, RXRa partner concentration 90 nM)
# Outline: as §1
# [7] = system: THRa homodimer (NR concentration 90 nM)
# Outline: as §1
# [8] = system: VDR homodimer (NR concentration 270 nM)
# Outline: as §1
Sequence,PBM binding z-score [1],PBM binding z-score [2],PBM binding z-score [3],PBM binding z-score [4],PBM binding z-score [5],PBM binding z-score [6],PBM binding z-score [7],PBM binding z-score [8]
AATATAGGGTCATCGTAGGCCAGAGTACGCACAG,3.83,5.9,5.5,3.83,6.83,4.67,2.3,3.76
CCTACTGGGCTAAAGGTCATTGATTCCAATGCTC,4.22,4.96,4.27,1.17,5.21,3.15,0.533,2.18
TAGCCTAGGTCATGCTGGCCAGTATAGTGTCGGC,3.02,3.72,4.32,0.579,2.71,3.03,0.898,-0.0948
ATATGTAGGTTATGGGTCATTCAGGTTGGTTCGC,2.97,3.09,2.28,1.31,3.79,2.74,1.53,2.76
ATCGAAAGGTCGTGAGGTGAGTAGACAGAAAGGC,2.99,4.61,3.94,1.15,5.39,3.28,1.3,0.659
TGTCAAAGTTCAAAAGTAACGTAAGTATCCACAC,3.09,5.13,5.21,4.25,4.57,1.86,-0.26,3.51
GCGACTGGGGCAAAGCCGGTTACCATAAGGTTGG,0.363,-0.242,0.26,-0.988,-0.295,0.48,-0.526,-0.688
CCTTACCGGTCACTGACAGGTTATAGCATTTGGA,2.7,3.19,3.15,0.586,1.2,1,0.662,0.617
TCTGCTAGGTCAGTTGGTCCGCTAACGAGCTGCC,2.05,1.98,2.93,0.518,0.727,0.962,-0.188,-0.485
TCTAGCAGGCCAGAGGGTCATTCAAGAGGTACGG,2.65,2.78,2.02,0.504,2.87,1.83,-0.373,1.28
ATCGAAAGGTGGAAGGTGAGTATACCCACCCGAA,0.363,0.767,0.717,-1.21,1.12,0.406,-0.497,0.146
TTACCAAGGTGAAGGTCCTTGATCCCTCTGTAGA,1.32,0.466,0.274,-0.201,0.918,1.95,0.841,-0.203
CGACCAAGGTCAAAGGTCAGTGAAGAGATGACGG,5.51,8.66,8.05,3.97,10.4,4.71,2.27,3.83
AAAACGAGGGCAATGAGTTGATAGCACGGGTGGC,1.2,1.23,1.6,2.07,1.13,1.31,-0.257,3.26
TAGCTTAGGTCATGCGGGCCAGTATAGTGTCGGC,3.21,3.97,4.75,1.31,2.97,3.6,2.34,0.954
CGTCAAAGATCAACTAAGGTAACGTAAAGCACGC,0.577,0.743,0.647,0.338,0.921,4.69,1.79,0.342
ACTAGTTGGTCAGCTGAGGTCAAACACAATTCGG,4.23,4.33,3.72,1.72,4.56,4.9,4.87,3.66
ATCGAGAGGTCGAGGTGAGTATAGAGAAAGGGAA,2.04,3.39,3.48,1.2,3.51,2.76,0.486,0.635
ACTATTAGTTGAGACGTGGGCAACCGATAGGTTG,-0.524,-0.179,0.239,-0.00277,-0.275,-0.642,-1.02,-0.369

Sequence,PBM binding z-score [1],PBM binding z-score [2],PBM binding z-score [3],PBM binding z-score [4],PBM binding z-score [5],PBM binding z-score [6],PBM binding z-score [7],PBM binding z-score [8]
GCTTACGAGTCAAAGGTTATAGCATGAATAGAAT,1.24,2.58,1.09,0.218,5,1.76,-0.786,-0.176
CAGCCTAGGTCAGGGCCAATATAGGAGGAACGTT,2.42,3.05,3.61,0.0153,1.69,2.07,0.573,0.171
TCTTGTAGATCAAGCAGGCTAAGAAAGCCTGAGT,-0.885,-0.605,-0.521,0.402,-0.67,-0.805,-0.733,-0.349
CCTAGTAGGCCAGGGTCACTCAAGCATTTCGCTT,3.03,3.04,2.56,0.104,3.3,2.94,1.18,1.6
TTACCAAGGTGAAAGGTCGTCGATGCACGCCTTG,2.78,4.43,2.22,0.201,6.2,3.55,0.956,0.709
CCGGGTAGGTTATGGGGCATTCAGGCAACGGTGA,1.1,0.906,0.708,-1.46,0.781,0.806,0.313,0.138
CCTAGCAGGCCAGGGTCTCTCAAGCATTTCGCTT,-0.597,-0.659,-0.606,-0.912,-0.675,-0.53,-0.611,-0.871
CCAGACAGGTGAGAAGGTAACTGAGCCTCGATTA,0.357,0.527,0.335,-0.107,0.0427,0.121,-0.33,-0.0729
GCTATTAGTTGAAAGGGCAATCGAATGATTCTCG,1.55,0.91,0.806,0.718,1.12,0.487,-0.359,0.123
CCTATTAGTTAACCATAAGGGCAACCGAAGCTCG,1.66,0.813,1.14,0.665,0.518,1.9,1.31,0.663
AGAACGAGGGCAATGAGTTGATGGCACGGGTGGC,1.11,0.928,1.54,1.36,0.636,0.857,-0.205,2.62
GCACCAAGGTGAATAGGTCGTTGATGAGTAGGCG,1.77,2.42,1.1,0.00127,1.77,1.63,0.229,-0.0787
ATCTCTAGGTACAGTTCAGTGAAAGATCGATAGA,0.899,0.55,0.987,1.95,0.449,0.634,0.0799,1.77
AATACAGGGTCATCGTAGGCCAGTGTACGCACAG,3.7,5.65,5.19,3.59,6.76,4.57,1.49,2.98
TCATAGAGGTAAAAGGTGAAAGTCGGTGTGGTAA,1.72,2.5,0.912,1.01,4,1.97,-0.0823,-0.219
GCTGCTAGGCCAGGTTGGTCAGCTAACGGGTACG,6.85e-05,-0.5,-0.124,-0.332,-0.773,-0.787,-1.23,-0.861
ACTATTAGTCGACTTAGGGCAACCGATACGACGC,0.58,0.342,0.707,0.415,0.416,1.09,0.02,-0.338
AGAATGAGGTTACCAAAGATCAGAGAAACGCTTG,0.638,2.17,1.6,1.04,2.47,2.64,0.519,0.185
CTCGAAAGGTCGGTTGATGTGAGTATACGGATAA,1.8,2.39,2.37,0.767,1.96,2.01,-0.0197,0.986

Sequence,PBM binding z-score [1],PBM binding z-score [2],PBM binding z-score [3],PBM binding z-score [4],PBM binding z-score [5],PBM binding z-score [6],PBM binding z-score [7],PBM binding z-score [8]
CCGACCGGGGCAGAAAGGTTACCATACCATCCGG,2.41,2.1,1.87,-0.807,1.89,1.53,-0.148,0.0914
TCTTGTAGATCAGCAGATTAAGAAAGCTGGCCAA,-0.767,-0.275,-0.543,0.615,-0.121,-0.329,-0.892,-0.178
CCTACTAGGCCATCAGGTCATTGATATCAACGTT,3.07,2.45,2.56,1.43,1.71,3.32,3.28,2.51
CCGACTGGGGGAGAAAGGTTACCATACCATCCGG,2.12,2.37,1.74,-0.115,2.39,1.84,0.416,0.562
CGTCCAAGGTCAAGGACAGTGAAAGAGACTCGAA,3.94,6.19,6.78,3.26,5.3,3.74,2.83,2.03
TCGAGTAGGTTAGGGGCCTTCAGAATGGCGTCGA,-0.137,-0.483,-0.763,-0.0601,-0.143,-0.36,-0.629,-0.468
AACTCTAGGTAACCAAGTTCAGTGAATGCCGAAC,0.982,0.219,0.32,0.853,0.269,1.34,0.572,2.11
ATATGTTGGTTATCGGGTCATTCAGTTTGCGCAT,2.89,2.24,1.97,1.61,2.56,3.26,3.07,4
CAAACTAAGTCACGAAAGGTCAAAGTCGAATGAC,5.04,6.02,5.67,0.992,6.79,4.42,1.2,2.58
TCTTGTAGATCAAGCAGGTTAAGAACGCCTGAGT,0.231,0.0271,-0.224,0.465,0.465,0.437,-0.161,0.189
CTCGAGAGGTCGTGCTCAGGTGAGTATACCAAAC,2.12,4.24,2.53,2.74,3.82,4.08,1.06,1.49
TCTGCTAGGTCAGCTGGTCAGCTAACGAGCTGCC,2.62,3.42,4.27,0.17,1.51,1.8,-0.216,-1.3
TCTTCTAGATCAATAGAGGTTAAGAAAGTGCGCT,1.17,1.06,0.808,0.902,1.4,1.96,-0.514,0.255
ACTCGTAGGACAAAGGTCAGAGCTACGCCAGTGA,4.29,5.58,4.82,1.14,5.3,2.92,0.244,0.657
CAAACTAGGTCAAGGTCATAGTCGGTTTGTGCCA,4.91,5.78,6.44,2.95,5.54,4.38,3.83,4.29
TAGCCTAGGTCATTGGGCCAGTATCGTACGCATC,2.91,3.85,4,1.73,2.84,2.87,1.01,1.43
AGAATGAGGTTATTAAGATCAGGGATTTGCGGTC,0.902,1.19,1.05,1.96,1.76,2.29,0.681,1.2
AATACAGGGTCACTAGGCCAGAATAGGTACGAAT,3.3,5.17,4.76,2.85,5.58,3.41,1.4,2.52
GCTATTAGTTGTAAGGGCAACCGAATGATTCTCG,1.47,0.411,0.637,0.96,0.441,1.73,1.18,0.507
